This is a sample that favours compounds with a hit; in the whole collection about 7.7% have one here.
PD-1 reverse act: reversal of PD-1 mediated T-cell inhibition; primary human CD4 T cells, PD-L1 beads, CellTiter-Glo 96 h; activation, % (no concentration beside the values); 29,000 tested, under 10 active; AID 2316; call rule not given here;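 further: 0% = median vehicle wells and 100% = positive control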
Hedgehog inh: blocks Sonic Hedgehog signaling. Shh-LIGHT2 Gli-luciferase reporter, 30 h. inhibition, % (concentration not given with the values). 22,000 compounds, 2.1% hits. AID 2313;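 active means mean inhibition across valid replicates above about 65%, limit read from the data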;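 further: pathway switched on by Shh-conditioned medium diluted 1 in 25 in low serum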
NOMO-1 viab: STK33 inhibitor candidate reducing NOMO-1 cell viability | 37,000 compounds, 7.5% hits | NOMO-1 AML viability, CellTiter-Glo luminescence, 72 h | inhibition, % (no concentration beside the values); in the data active means inhibition above about 80%
* = called active by the depositor; ? = inconclusive; / = not tested or not shown.

SMILES	PD-1 reverse act	Hedgehog inh	NOMO-1 viab
Cc1ccc(S(=O)(=O)Nc2cccc3cccnc23)c([N+](=O)[O-])c1	-15	/	121*
Cc1ccc(S(=O)(=O)N(C)C[C@H]2Oc3ccc(NC(=O)Nc4ccc5c(c4)OCO5)cc3CC(=O)N([C@@H](C)CO)C[C@@H]2C)cc1	-1	2	23
Cc1noc(C)c1S(=O)(=O)Nc1ccc2c(c1)C(=O)N([C@@H](C)CO)C[C@@H](C)[C@@H](CN(C)Cc1ccc(Cl)c(Cl)c1)O2	0	25	82*
CC(Oc1ccc(C(=O)Nc2ccc(Cl)cc2)cc1)C(=O)Nc1ccc(Br)cc1 (configuration not stated)	-13	/	136*
COc1ccc(CN(C)C[C@@H]2Oc3c(NC(=O)c4ccc(-c5nccs5)cc4)cccc3C(=O)N([C@@H](C)CO)C[C@H]2C)cc1	/	37	72
C[C@@H]1CN([C@H](C)CO)C(=O)c2cccc(NC(=O)Nc3ccc(F)cc3)c2O[C@@H]1CN(C)S(=O)(=O)c1ccc(F)cc1	0	17	28
COc1cc2c(cc1NC(=S)NCCc1ccc(OC)c(OC)c1)oc1ccccc12	-5	/	7
O=C(CC1NCCNC1=O)Nc1ccccc1Cl (configuration not stated)	0	/	22
CC(C)C(NS(=O)(=O)c1ccccc1F)C(=O)O (configuration not stated)	3	/	3
O=C(COc1cc(Cl)c(Cl)cc1Cl)Nc1ccccc1[N+](=O)[O-]	/	/	-10
Cc1ccc(NC(=O)CC2NCCNC2=O)cc1C (configuration not stated)	3	/	0
C[C@@H]1CCCCO[C@@H](CN(C)C(=O)Nc2ccc(C(F)(F)F)cc2)[C@@H](C)CN([C@H](C)CO)C(=O)c2cc(NC(=O)Nc3ccc4c(c3)OCO4)ccc2O1	0	/	58
COc1ccc(CN(C)C[C@@H]2Oc3c(NC(=O)c4ccncc4)cccc3C(=O)N([C@H](C)CO)C[C@H]2C)cc1	1	0	19
Cc1ccc(NC(=O)CNS(=O)(=O)c2ccccc2)cc1Cl	-1	/	8
CNC(=O)NC(=O)CSc1nnc(-c2ccco2)o1	0	-15	-18
C[C@H]1CN([C@@H](C)CO)C(=O)c2cc(NC(=O)Cc3cn(C)c4ccccc34)ccc2O[C@H]1CN(C)Cc1ccncc1	-1	-1	73
CC(NC(=O)COc1ccccc1C(C)(C)C)c1ccccc1 (configuration not stated)	0	35	115*
CC1=C2CCC(C(=O)O)=CC2C(C(C)C)CC1 (configuration not stated)	0	-24	-1
COc1ccc(C(Nc2ccccn2)c2ccc3ccc(C)nc3c2O)cc1C (configuration not stated)	-13	/	59
C=C1C(=O)O[C@@H]2[C@H]3C(C)=CC(=O)C3=C(C)C[C@H](O[C@@H]3O[C@H](CO)[C@@H](O)[C@H](O)[C@H]3O)[C@@H]12	2	-8	3
Cc1ccc(S(=O)(=O)Nc2cccc3c2O[C@H](CN(C)CC2CCCCC2)[C@@H](C)CN([C@@H](C)CO)C3=O)cc1	0	-7	-9
COC(=O)c1ccc(Cl)c(NC(=O)CN(c2cccc(F)c2)S(C)(=O)=O)c1	-1	/	?
C/C=C(/C)C(=O)O[C@H]1C[C@@](C)(O)C(=O)[C@@H](OC(=O)/C(C)=C\C)[C@@]2(C)CC[C@@](O)(C(C)C)[C@H]12	0	-11	34
COc1ccc(NC(=O)Nc2ccc3c(c2)CC(=O)N([C@@H](C)CO)C[C@H](C)[C@@H](CN(C)Cc2ccc(C(F)(F)F)cc2)O3)cc1	/	/	51
COC(=O)Nc1nc2ccc(-c3n[nH]c(=O)c4ccccc34)cc2[nH]1	0	-16	108*
SMILES	PD-1 reverse act	Hedgehog inh	NOMO-1 viab
O=C(Oc1cccc(OC(=O)c2ccccc2F)c1)c1ccccc1F	1	/	26
C[C@@H]1CN([C@@H](C)CO)C(=O)c2cc(NC(=O)Nc3ccccc3)ccc2O[C@@H]1CN(C)Cc1ccc(Oc2ccccc2)cc1	-2	/	117*
COc1ccc(NC(=O)CSc2nc(C)cc(C(F)(F)F)n2)c([N+](=O)[O-])c1	-1	/	0
C[C@H](CO)N1C[C@H](C)[C@@H](CN(C)Cc2ccc3c(c2)OCO3)Oc2ccc(NC(=O)Nc3ccccc3)cc2C1=O	1	/	25
CCc1ccc(C(Nc2cc(C)ccn2)c2ccc3cccnc3c2O)cc1 (configuration not stated)	-16	/	112*
Cc1ccc(S(=O)(=O)N(C)C[C@H]2Oc3c(NC(=O)c4ccc(-c5nccs5)cc4)cccc3C(=O)N([C@@H](C)CO)C[C@H]2C)cc1	-1	1	6
O=C(COc1ccccc1[N+](=O)[O-])Nc1cccc(-c2nc3cc(Cl)cc(Cl)c3o2)c1	/	/	13
C[C@@H]1CN([C@@H](C)CO)C(=O)c2cccc(NC(=O)Nc3ccccc3)c2O[C@H]1CN(C)Cc1ccc(Cl)c(Cl)c1	/	9	102*
CCN(CC)C(=S)Sc1ncnc2sc3c(c12)CCCC3	-3	90*	125*
CC(C)(C)c1cc(-c2cccs2)c(C#N)c(SCC(=O)Oc2ccccc2)n1	-32	65*	18
O=C(CSc1nnc(-c2ccc(Cl)cc2)n1-c1ccc(F)cc1)N1CCOCC1	3	/	10
C[C@@H]1CN([C@H](C)CO)C(=O)Cc2cc(NC(=O)Nc3ccc(F)cc3)ccc2O[C@@H]1CN(C)Cc1ccc(-c2ccccc2)cc1	-4	36	50
COC(=O)c1ccccc1NC(=O)COc1ccc2ccccc2c1Br	-1	/	84*
CN1CCc2c(-c3cccs3)nc(OCc3ccccc3Br)c(C#N)c2C1	-12	65*	97*
O=C(NCCCN1CCOCC1)c1cccc([N+](=O)[O-])c1	/	/	11
O=C(CC1(O)C(=O)N(Cc2ccccc2)c2ccc(Br)cc21)c1ccccc1[N+](=O)[O-] (configuration not stated)	-1	/	100*
COc1cc(NC(=O)C(Sc2nc(C)cc(C)c2C#N)c2ccccc2)c(OC)cc1Cl (configuration not stated)	3	32	6
C[C@@H]1CN([C@@H](C)CO)C(=O)Cc2cc(NC(=O)Nc3ccc(F)cc3)ccc2O[C@@H]1CN(C)Cc1ccc(C(=O)Nc2ccccc2N)cc1	1	/	113*
C[C@@H]1CN([C@H](C)CO)C(=O)c2cccc(NC(=O)Nc3ccccc3)c2O[C@@H]1CN(C)Cc1ccc(Cl)c(Cl)c1	-4	25	?
Cc1ccc(OC(=O)OCSc2nn[nH]n2)cc1	-10	?	119*
O=C(NC(=S)N(Cc1cccnc1)Cc1ccccc1Cl)c1ccccc1	-3	1	38
Cc1cc(C)n(CC(O)Cn2c3ccccc3c3ccccc32)c(=O)n1 (configuration not stated)	/	/	-10
C[C@H](CO)N1C[C@H](C)[C@H](CN(C)Cc2ccc3c(c2)OCO3)Oc2ccc(NC(=O)Nc3cccc4ccccc34)cc2C1=O	/	/	98*
C[C@@H]1CN([C@@H](C)CO)C(=O)c2cc(NC(=O)c3ccncc3)ccc2O[C@H]1CN(C)Cc1ccc(-c2ccccc2)cc1	-1	/	29
COc1ccc(S(=O)(=O)Nc2cccc3c2O[C@@H](CN(C)Cc2ccc(C(F)(F)F)cc2)[C@@H](C)CN([C@H](C)CO)C3=O)cc1	-3	-5	96*
COc1ccc(NC(=O)Nc2ccc3c(c2)CC(=O)N([C@H](C)CO)C[C@@H](C)[C@@H](CN(C)Cc2ccc(C(F)(F)F)cc2)O3)cc1	/	?	90*
C[C@H](CO)N1C[C@H](C)[C@@H](CN(C)Cc2ccc(Oc3ccccc3)cc2)Oc2ccc(NS(=O)(=O)c3ccccc3)cc2C1=O	-4	/	55

Source: PubChem BioAssay
